Experimental findings from publication PMC7819943, “Rice protein-binding microarrays: a tool to detect cis-acting elements near promoter regions in rice” are described below.

Over roughly 39,000 sequences, “fluorescence intensity (a.u.)” has its median near 4,300; the highest 2% begin near 39,000. Many of the other results were omitted from the sample, so the highest values are more common in it than they were.

The assay concerns the target T1, OsSMF1 (Oryza sativa, UniProt Q6ZLB0 1-436).
T1 sequence: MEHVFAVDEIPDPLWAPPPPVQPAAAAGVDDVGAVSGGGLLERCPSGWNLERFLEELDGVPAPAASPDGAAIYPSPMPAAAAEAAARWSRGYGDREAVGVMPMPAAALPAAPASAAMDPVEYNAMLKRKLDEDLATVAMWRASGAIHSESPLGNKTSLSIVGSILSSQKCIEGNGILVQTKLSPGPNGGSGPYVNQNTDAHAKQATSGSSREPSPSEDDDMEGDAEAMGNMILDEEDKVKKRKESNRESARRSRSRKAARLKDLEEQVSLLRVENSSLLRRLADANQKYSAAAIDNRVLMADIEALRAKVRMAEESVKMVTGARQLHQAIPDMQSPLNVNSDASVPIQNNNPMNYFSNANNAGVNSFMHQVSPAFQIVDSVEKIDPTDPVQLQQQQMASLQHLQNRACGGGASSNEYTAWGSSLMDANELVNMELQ
Description: protein-binding microarray (RPBM); PBS, 2% BSA, 51.3 ng/ul salmon testes DNA, 50 uM zinc acetate, 200 nM TF, 25 C, 1 h; high values mean tight binding. The conditions noted are these: protein: recombinant; tags: N-terminal polyhistidine and DsRed monomer fusion (pET32a); chain copies: 2; label: CyDye5-dUTP incorporated in the synthesized complementary strand; 3' TTTTT single-stranded linker to array surface; dsDNA, one strand shown. The gist of the method:
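An Axon 4000B scanner gave the binding signal as per-feature fluorescence intensity in arbitrary units. This followed washing of a custom Agilent array that had been incubated for 1 h at 25 °C with 200 nM protein in PBS, 2% BSA, salmon testes DNA and 50 µM zinc acetate. The proteins were transcription factors fused at the N-terminus to polyhistidine and DsRed, expressed in E. coli BL21-CodonPlus and purified on Ni–NTA.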
“CTGGCACGTAAGCGTTACCGTGGCATGCCACGTCATCTCACGGAGTCACCTAGTGCAG”: the binding signal is 39600 fluorescence intensity (a.u.). For “TGACATGTGGGGCCCACGCTGACTCAGCCGCCACGTCAGACGGAGTCACCTAGTGCAG” the value was 19600 fluorescence intensity (a.u.). The same measure for “CCACTGGCGACCGCCACGTCGACCTGGCGTGGGACCTCATCGGAGTCACCTAGTGCAG”: 8920 fluorescence intensity (a.u.). The same measure for “CTAATGCCACGTAAGTGCCACGTGGCATGAAAACCGGGTTCGGAGTCACCTAGTGCAG”: 46300 fluorescence intensity (a.u.); for “TATGTAGTACCACCCTGGTGTCACACATGTACCACTTGGTCGGAGTCACCTAGTGCAG”: 3910 fluorescence intensity (a.u.); for “GGAGCTGAGGAGGGACAGCGAGCCAGCGAGGGAGGTGGGGCGGAGTCACCTAGTGCAG”: 3160 fluorescence intensity (a.u.).

“GGGGACATTACTCCGTGGTTTACATGTCATCCAAATAGTTCGGAGTCACCTAGTGCAG”: the binding signal is 5320 fluorescence intensity (a.u.). The same measure for “TATATACAAGTTCACCCCGAAACCTAGTCAGAGTATGACACGGAGTCACCTAGTGCAG”: 4240 fluorescence intensity (a.u.). For “ACTTGCCACGGTGCCGCCTAACAGGCAGCCGTACCTGCCTCGGAGTCACCTAGTGCAG” the value was 3320 fluorescence intensity (a.u.). For the sequence “TGAAATACTTACAAGTCGATCGAACAACACCTGTCATCATCGGAGTCACCTAGTGCAG”, the binding signal is 4160 fluorescence intensity (a.u.). For “GCGGCCTATTGTTAGCGAGGAGTCACCCAGATTCTTCTCCCGGAGTCACCTAGTGCAG” the value was 6870 fluorescence intensity (a.u.); for “TACTATTAGGTATGTGGTATCCATAACCCTGACACATACCCGGAGTCACCTAGTGCAG”, 3600 fluorescence intensity (a.u.); for “CGTGAAAGTGCTTCGAAAGGTGTCAGCAGGTGCGCGGAGCCGGAGTCACCTAGTGCAG”, 3530 fluorescence intensity (a.u.). For “GTCAGGTGGCGGCGGCGGCGGTGGTGGCGGTGGAGGTGGACGGAGTCACCTAGTGCAG”, the binding signal is 5570 fluorescence intensity (a.u.). The same measure for “ATCCATAACTATGTAACGTCATAGCCACCCAGCCTCGCTTCGGAGTCACCTAGTGCAG”: 5580 fluorescence intensity (a.u.); for “ATGCATGGTATGTCACGTTGTGACTTGCCTACACTAAAGCCGGAGTCACCTAGTGCAG”: 4520 fluorescence intensity (a.u.). For “TTGCTAGTTGGTACAAAGTAAGCATGCAACACTTGTATGCCGGAGTCACCTAGTGCAG” the value was 42200 fluorescence intensity (a.u.); for “CTTGCACAAGTACAGTACGTGTACATGCATGTATGCTACCCGGAGTCACCTAGTGCAG”, 5700 fluorescence intensity (a.u.). The same measure for “TGCCGCCGCCGTCGTCACCGTCGCCGCCTCCGTGCTCATGCGGAGTCACCTAGTGCAG”: 6030 fluorescence intensity (a.u.); for “GCGAGCAGTCGATGTCCTCGATGACGATGATGGACTTGCTCGGAGTCACCTAGTGCAG”: 4140 fluorescence intensity (a.u.). With “ACTGTTATTCCTACAGGCCAAAGCTGACCTAACCAATTCACGGAGTCACCTAGTGCAG”, the binding signal was 46800 fluorescence intensity (a.u.). In the case of “GCAGTGGCTAAGCTTAAGCTCAGGTATGATGACTCGTTGGCGGAGTCACCTAGTGCAG”, the binding signal was 3610 fluorescence intensity (a.u.).

Regarding “TTTCTTTTCAGACGATGACGTCACACCGTTCTTCATGTATCGGAGTCACCTAGTGCAG”, the binding signal was 12300 fluorescence intensity (a.u.). The same measure for “AATGGATCTAGACTATATCTATCTAGATTCATTAGTATCACGGAGTCACCTAGTGCAG”: 45400 fluorescence intensity (a.u.). The same measure for “CCTCGGGGAGGGCGTGGCAAGCGGCACGCGTGGCGGGGAGCGGAGTCACCTAGTGCAG”: 5890 fluorescence intensity (a.u.); for “TCCCGCAGGAGTTCCACCCACGTGTCATAAACCATTACAGCGGAGTCACCTAGTGCAG”: 12800 fluorescence intensity (a.u.); for “ATTTGTCTTATGTATATGCTGTATAGGATCTATGGACGCCCGGAGTCACCTAGTGCAG”: 3520 fluorescence intensity (a.u.). As to “AGACCCAAGTCACTCTCTCCGCTCCAGTCTCCACTCTCCACGGAGTCACCTAGTGCAG”, the binding signal is 23100 fluorescence intensity (a.u.).

Turning to “TCCAGGGAGCCGCGGTGGCATATGTTGCTGACATGTTTTCCGGAGTCACCTAGTGCAG”, the binding signal was 5340 fluorescence intensity (a.u.). As to “TACGAATTATGTAATTTGTTTTGTTATTAGTGTACATCTACGGAGTCACCTAGTGCAG”, the binding signal is 4070 fluorescence intensity (a.u.).

With “CACTCCAGAACCAAACGTTTGATGACTCTCTGCTTTTGCGCGGAGTCACCTAGTGCAG”, the binding signal was 4570 fluorescence intensity (a.u.).

As to “TTATTATTAGTAAATATGTAGTTTTACGATATTTAGTCTTCGGAGTCACCTAGTGCAG”, the binding signal is 44400 fluorescence intensity (a.u.). The same measure for “CAATCATCAGCCACGTCCGCCGCCGCTTCAGCTGGATCGGCGGAGTCACCTAGTGCAG”: 4290 fluorescence intensity (a.u.). Turning to “TCTTTAGTCCCGGTTCCTATTTAAACCGGGATTATTGTGGCGGAGTCACCTAGTGCAG”, the binding signal is 47900 fluorescence intensity (a.u.). With “GCTCGCCTTTTATCGCAGCCAAAGCCATGAAATTTCCCCACGGAGTCACCTAGTGCAG”, the binding signal is 27500 fluorescence intensity (a.u.). For “CTCCTCTCCGATGAAGACCTGCCACCGGTCTGAACCATCTCGGAGTCACCTAGTGCAG” the value was 64300 fluorescence intensity (a.u.); for “TATATATATATATATATATAAAGTGTATGACATGTGATCACGGAGTCACCTAGTGCAG”, 3970 fluorescence intensity (a.u.). The same measure for “CCAGCATCGCCGGCAGATCCACGTCGAGCATCGCGGCAGGCGGAGTCACCTAGTGCAG”: 5190 fluorescence intensity (a.u.). For “GGACGGTTTCGCTGATGTGGCGCCTACGTGGCATCCTAATCGGAGTCACCTAGTGCAG” the value was 20300 fluorescence intensity (a.u.); for “CTCCGCCGCTGGCCGCCTTGCCTGCTTGAGAGGAGGAGAGCGGAGTCACCTAGTGCAG”, 26800 fluorescence intensity (a.u.); for “GTTTGGAATTTTGGATAGAAATTCCGGGCGTGACACATCGCGGAGTCACCTAGTGCAG”, 5880 fluorescence intensity (a.u.). On to “TCCCCGTCTTTTCCTTCCGCCTCACCAACCTCGTCTCGTCCGGAGTCACCTAGTGCAG”, for which the binding signal is 3330 fluorescence intensity (a.u.). In the case of “CGACGTCGGCGAGGGAGGGCTTCCTGGGCACGTCGGCGAGCGGAGTCACCTAGTGCAG”, the binding signal is 3150 fluorescence intensity (a.u.).
